ELG1 repair inh – inhibitors of ELG1-dependent DNA repair in HEK293T cells; HEK293T ELG1-luciferase reporter, luminescence, 16 h; DNA damage induced by 5-fluorouridine; Potency, µM (doses to about 46.1 µM), hits mostly inhibitors; 330,000 compounds, 2.3% hits; AID 504467; also: nearly all actives have a fitted effect of over 55% in size
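HEK293T cells expressing luciferase-tagged ELG1 (2,000/well) received 5-Fluorouridine plus compound or DMSO for 16 hr at 37 °C. Luciferase was read by ONE-Glo luminescence after 30 min at room temperature.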
TDP1 cell noCPT – qHTS for Inhibitors of human tyrosyl-DNA phosphodiesterase 1 (TDP1): qHTS in cells in absence of CPT | 420,000 compounds, 15% hits | DT40 Tdp1-/- hTDP1 cells, no CPT, ATP luminescence, 48 h | AID 686978, 2013 | Potency, µM (top dose mostly 46.2 µM), actives largely listed as inhibitors; also: nearly all actives have a fitted effect of over 55% in size
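Growth kinetics read by CellTiter-Glo luminescence after ≥48 hr at 37 °C. Cells: DT40 Tdp1-/- stably carrying human TDP1, 400 per well, compound exposure in the absence of CPT (DMSO vehicle).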
Giardia kill – kills Giardia lamblia; Giardia lamblia trophozoite viability; activity change, % at 7.66 µM, hits read low; 340,000 compounds, 0.15% hits; AID 540267; in the data active = activity change below about -80%; inconclusive = between about -30% and that limit;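 also: parasites exposed to compound for two days anaerobically before the ATP read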
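Giardia trophozoites, 100 cells per well, were exposed to compounds for 48 hrs at 37 deg C under anaerobic conditions; viability was then read as ATP content by bioluminescence after 15-30 min at room temperature.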
TDP1 block – blocks human tyrosyl-DNA phosphodiesterase 1; Q9NUW8; recombinant TDP1, AlphaScreen DNA substrate cleavage; Potency, µM (highest dose often 130 µM), usual class: inhibitors; 350,000 compounds, 0.28% hits; AID 485290; also: nearly all actives have a fitted effect of over 40% in size
Target sequence (Q9NUW8 whole entry, looked up): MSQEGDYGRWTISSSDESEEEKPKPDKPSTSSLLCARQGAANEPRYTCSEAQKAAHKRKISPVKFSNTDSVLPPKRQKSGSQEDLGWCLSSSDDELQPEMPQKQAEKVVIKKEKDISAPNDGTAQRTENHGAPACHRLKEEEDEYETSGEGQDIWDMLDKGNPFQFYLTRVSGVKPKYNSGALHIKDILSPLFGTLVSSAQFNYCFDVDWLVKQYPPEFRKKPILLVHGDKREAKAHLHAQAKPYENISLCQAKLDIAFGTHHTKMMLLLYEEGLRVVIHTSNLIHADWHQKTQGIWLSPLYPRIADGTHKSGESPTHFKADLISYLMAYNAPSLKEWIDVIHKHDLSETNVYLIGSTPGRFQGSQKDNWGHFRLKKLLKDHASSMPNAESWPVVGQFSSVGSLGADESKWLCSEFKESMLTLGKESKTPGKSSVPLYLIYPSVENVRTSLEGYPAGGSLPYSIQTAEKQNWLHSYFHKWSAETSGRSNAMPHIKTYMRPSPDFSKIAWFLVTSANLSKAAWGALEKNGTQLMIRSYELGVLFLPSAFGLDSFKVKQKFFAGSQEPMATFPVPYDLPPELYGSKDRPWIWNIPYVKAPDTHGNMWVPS
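Tdp1 1 nM final; 15 min RT w/ cpd; substrate 15 nM, 5 min; beads 10 ug/ml, 10 min; AlphaScreen read. Neg ctrl: no enzyme.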
TDP1 cell CPT – growth inhibition of DT40 Tdp1-/-;hTDP1 cells with camptothecin (screen for TDP1 inhibitors) | chicken DT40 Tdp1-/-;hTDP1 cells + 20 nM CPT, ATP luminescence, 48 h | Potency, µM (doses to about 46.2 µM), most hits filed as inhibitors | 420,000 compounds, 12% hits; also: nearly all actives have a fitted effect of over 55% in size
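Chicken DT40 Tdp1-/- cells complemented with human TDP1, 400 cells/well, exposed to compounds plus 20 nM camptothecin for at least 48 h at 37 C; viability read as ATP content by CellTiter-Glo luminescence.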
IL-1B inflam inh – inhibitors of inflammasome signaling (IL-1 beta secretion). 360,000 compounds, 4.7% hits. AID 743279. THP-1 LPS/ATP IL-1B secretion, AlphaLISA, 16 h; active compounds read low. activity change, % at 57.5 µM; in the data active = activity change below about -50%; inconclusive = mostly about -30% to -49%
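Secreted IL-1B measured by AlphaLISA bead assay after 16 h compound exposure of THP-1 cells; compounds (final up to 57.5 uM) added 1 h before LPS (250 ng/mL) and ATP (1.25 mM) stimulation; lower signal means less secretion.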
Numbers stand for hits; 0 = inactive; ? = inconclusive; - = no result given; [ ] = dose if it differs, or a comment. Only some compounds are listed: those with a hit (about 19% of all), similar ones and a draw of the others. Unless noted, calls follow the shape of the dose curve; as a rule, active = well fitted curve in the direction sought with a large enough effect; inconclusive = small, poorly fitted or top-dose-only effect, or another doubt; inactive = no such curve, though single readings can be large; an effect the other way counts as inactive or inconclusive.

SMILES	ELG1 repair inh	TDP1 cell noCPT	Giardia kill	TDP1 block	TDP1 cell CPT	IL-1B inflam inh
O=C(Nc1ccc(NC(=O)c2cc3ccccc3o2)cc1)c1ccco1	0	?	0	-	?	0
COc1ccccc1C(=O)NC1=NC(c2ccc(Br)cc2)CC(=O)N1 (stereo not given)	-	?	-	0	?	-
Cn1c(=O)[nH]c(=O)c2c1nc(N/N=C/c1cccnc1)n2Cc1ccc(Cl)cc1	0	0	0	0	0	0
O=C1Cc2c([nH]c3ccc(Br)cc23)-c2ccccc2N1	-	?	0	0	?	-97
CCO/N=C1\C(=O)N(c2ccccc2)c2ccccc21	0	0	?	0	0	-51.0
Cc1cccc(C)c1NC(=O)C1C(c2ccc3c(c2)OCO3)=Nc2ccccc2N1C(=O)c1ccccc1 (stereo not given)	-	1.46µM	-	-	5.17µM	0
CCN1CCN(c2ccc(S(=O)(=O)N3CCCCC3)cc2NC(=O)CCNC(C)=O)CC1	-	0	0	-	0	0
Cc1cc2nccc(-c3ccncc3)n2n1	13µM	0	0	0	?	0
Cc1cc(C(=O)Nc2c(C)nc3ccccn3c2=O)ccc1[N+](=O)[O-]	-	0	-	0	0	-
CCCCNC(=O)C(C)N(CCN(C)C)C(=O)CCCN1C(=O)NC(c2ccc([N+](=O)[O-])cc2)C(C(=O)OCc2ccccc2)=C1C (stereo not given)	0	23.1µM	0	0	18.4µM	-78.8
CCCn1cnc2cc(NCc3cccc(OC)c3)ccc21	?	?	0	0	0	0
O=c1c2ccccc2sn1-c1ccc(S(=O)(=O)N2CCCC2)cc1	0	5.2µM	0	0	3.3µM	-102
O=C(NCc1ccccc1Cl)c1c2c(nc3ccccc13)C(=O)N(C1CCCCC1)C2	-	?	-	0	18.4µM	-
NC1=NC2=C(CCCC2)C2(CCCCC2)S1	0	?	0	0	?	-65
Cc1cccc(N2CCN(C(=O)c3cc(C)oc3C)CC2C)c1 (stereo not given)	0	16µM	0	0	?	?
CCC(CC)C(C(=O)NCc1ccccc1)N1CCN(c2cccc(C)c2C)CC1 (stereo not given)	-	5.8µM	-	-	6.5µM	0
COC(=O)C1=CN(c2ccc(F)cc2)C(N)=C(C#N)C1c1cccc(OC)c1OC (stereo not given)	-	?	-	-	?	0
Cc1cc(C)c(OCCNC(=O)c2ccccc2Sc2ccccc2C#N)c(C)c1	?	?	0	0	18µM	0
CCOC(=O)c1ccc2ncc(C(=O)OCC)c(NCCc3ccc(OC)c(OC)c3)c2c1	-	14.6µM	-	-	25.9µM	-
COc1cccc2c1C(=O)c1c(O)c3c(c(O)c1C2=O)CC(O)(C(C)=O)CC3OC1CC(N(C)C)C(O)C(C)O1 (stereo not given)	-	0.082µM	0	-	0.052µM	-101
CSCCC(C(=O)Nc1c(C)cccc1C)N(Cc1ccccc1)Cc1ccccc1 (stereo not given)	-	?	-	-	?	0
Cc1ccc(CS(=O)(=O)Cc2ccc(C(=O)NCCCN3CC(C)CC(C)C3)o2)cc1 (stereo not given)	0	0	0	0	0	?
COc1ccc(NC(=O)Nc2nc(C(N)Cc3ccc(C(F)(F)F)cc3)cs2)cc1 (stereo not given)	-	16µM	-	-	?	?
Cc1cc2[nH]c(=O)c(=O)[nH]c2cc1S(=O)(=O)NCc1ccc(Cl)cc1	0	0	0	-	0	0
CCOCCCNC(=O)/C(C#N)=C/c1ccc(C(=O)OC)cc1	0	0	0	0	?	0
SMILES	ELG1 repair inh	TDP1 cell noCPT	Giardia kill	TDP1 block	TDP1 cell CPT	IL-1B inflam inh
Cc1ccc(NS(=O)(=O)c2cccc(C(=O)NCC(c3ccc(F)cc3)N3CCOCC3)c2)cc1 (stereo not given)	?	16µM	0	0	29µM	-51
C=CCn1c(C)cc(C(=O)COc2nncc3ccccc23)c1C	?	7.31µM	0	0	8.2µM	0
COc1cc(/C=N/Nc2ccccn2)cc(OC)c1O	?	?	0	0	?	-100
CN1CCN(CCCNC(=O)c2ccc3c(c2)N(Cc2ccccc2)CCS3)CC1	0	?	0	0	21µM	0
NC(=O)c1ccc(-n2nnnc2SCC(=O)Nc2ccccc2)cc1	0	0	0	-	0	0
CCN1C(=O)[C@@H]2[C@@H](c3ccc(-c4ccc(Cl)c(Cl)c4)cc3)N3CCCC[C@@]3(C(=O)OC)[C@@H]2C1=O	0	16µM	0	0	18µM	0
CCOC(=O)CN(C(=O)CSc1nnc2c(n1)[nH]c1ccc(F)cc12)c1ccccc1	?	?	0	0	20.6µM	?
CCOC(=O)[C@@H]1[C@H]2COc3ccc(Br)cc3[C@@H]2N2C(=O)N(c3cccc(F)c3)C(=O)[C@@]12C	0	18µM	0	-	26µM	0
COc1ccccc1NC(=O)CSc1ccc(-c2ccc(-n3ccnc3)cc2)nn1	?	13µM	0	-	20.6µM	0
COC(=O)Cn1c(=O)c2cccn2c2cccnc21	-	0	-	0	0	-
CCOc1ccccc1N1CCN(C(=O)c2cc(C)oc2C)CC1	0	23µM	0	0	18µM	0
COc1cccc(C2c3c(oc4cc(C)cc(C)c4c3=O)C(=O)N2CCc2ccc(OC)c(OC)c2)c1 (stereo not given)	-	0	-	0	0	-
CCc1c(C#N)c(SCCC(=O)Nc2ccc(F)cc2)nc2c1C(=O)CC(C)(C)C2	?	?	0	0	16µM	0
CN(Cc1ccccc1)C(c1cc2ccccc2o1)c1nnnn1C(C)(C)C (stereo not given)	-	18µM	-	-	?	0
C#CCOC(=O)Nc1ccc(OCC(F)(F)F)nc1	0	7.31µM	0	0	9.2µM	0
CCc1ccccc1NC(=O)c1nnn(CC(=O)Nc2c(C)cc(C)cc2C)c1N	-	0	-	0	0	-
NC(=S)N/N=C/c1cc([N+](=O)[O-])ccc1Cl	0	0	0	0	0	0
CCC(C)NC(=O)CCn1c(=O)c2cccn2c2ccc(F)cc21 (stereo not given)	0	0	0	-	0	0
CC(C)Oc1nc(-c2ccccc2Cl)nc2ccccc12	0	14.6µM	0	0	?	0
Clc1cccc(Cl)c1COn1nnc2ccccc21	?	?	0	0	?	0
CC(C)(C)OC(=O)N1CCC(c2c(C(=O)N3CCC(c4ccccc4)C3)cnn2-c2cccc(Cl)c2)CC1 (stereo not given)	-	15µM	-	0	18µM	-
